According to PubChem BioAssay AID1672 (Johns Hopkins Ion Channel Center, 2009):
About 2,600 (0.84%) of roughly 310,000 compounds were called active. The full list was thinned out, with actives kept by preference. Values without a mark were called inactive.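 The calls were made as follows: active = fluorescence ratio B-score at or below minus 3 SD of library scores, with starting-brightness B-score within 2 SD (cut at about -4.2 in these data); inactive = the rest.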

Each molecule was assayed against Inward rectifier potassium channel 2 (Mus musculus) (UniProt P35561) (assay: inhibitors of mouse Kir2.1 inward-rectifier potassium channel (AID 1672;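 also: channel flux triggered by added potassium and thallium sulfate stimulus; B-score of peak minus minimum fluorescence over baseline after thallium stimulus; more negative B-score means stronger Kir2.1 block with less thallium influx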)). Conditions: HEK293-Kir2.1, FluxOR thallium flux fluorescence; at 10 µM; active compounds read low.
Inward rectifier potassium channel 2 (Mus musculus), sequence (P35561 whole entry, looked up): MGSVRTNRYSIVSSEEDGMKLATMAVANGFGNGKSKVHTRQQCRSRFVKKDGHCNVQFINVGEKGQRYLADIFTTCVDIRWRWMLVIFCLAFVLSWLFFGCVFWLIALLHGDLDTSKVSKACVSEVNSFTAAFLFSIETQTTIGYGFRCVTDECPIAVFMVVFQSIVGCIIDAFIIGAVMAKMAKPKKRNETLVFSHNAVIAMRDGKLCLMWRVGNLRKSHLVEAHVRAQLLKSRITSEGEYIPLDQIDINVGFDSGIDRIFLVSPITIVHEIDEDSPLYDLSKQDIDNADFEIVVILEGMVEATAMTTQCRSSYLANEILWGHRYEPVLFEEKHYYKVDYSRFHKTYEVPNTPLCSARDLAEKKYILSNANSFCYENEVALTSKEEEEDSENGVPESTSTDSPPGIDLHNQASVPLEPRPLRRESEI

| Compound | B-score |
| --- | --- |
| CN(C)S(=O)(=O)c1cccc(C(=O)OCC(=O)N2CCCC2=O)c1 | 0.88 |
| COc1ccc(Nc2ncnc3sc(C)cc23)cc1 | -6.13 (active) |
| Cc1ccc(SCCN2C(=O)NC(C)(C)C2=O)cc1 | 0.51 |
| CCCCC(=O)NCc1ccc(F)cc1 | 0.15 |
| C[C@@H](NC(=O)OC(C)(C)C)c1nnc(S(=O)(=O)Cc2ccccc2)o1 | -6.48 (active) |
| COc1ccc(C(CCNCc2ccccc2F)c2ccc(F)cc2)cc1 (centres undefined) | -9.19 (active) |
| C=CCNC(=O)C1CC2c3ccccc3C1c1ccccc12 (centres undefined) | -2.23 |
| Cc1nnc(SCC(=O)N2CCN(c3ccccc3)CC2)n1-c1ccccc1 | 0.71 |
| CC(C)CN(C(=O)c1ccc2c(c1)OCO2)C1CCS(=O)(=O)C1 (centres undefined) | -2.25 |
| CCN1C(=O)[C@@H]2[C@@H](c3ccc(-c4cccc(Cl)c4)cc3)N3CCC[C@@]3(C(=O)OC)[C@@H]2C1=O | 0 |
| COc1ccc(-c2nnc(SCC(=O)Nc3cccnc3Cl)n2C)cc1 | -1.29 |
| CC1C(=O)N2CCCc3cc(S(=O)(=O)NCc4ccc(F)cc4)cc1c32 (centres undefined) | -0.21 |
| COc1ccc(N(Cc2ccccc2)S(=O)(=O)c2cccc(C(=O)O)c2)cc1 | -0.29 |
| Cc1ccc2nc3n(c(=O)c2c1)CCC3 | -2.3 |
| Cc1ccc(S(=O)(=O)NCCC(=O)NNC(=O)C2COc3ccccc3O2)cc1 (centres undefined) | -0.97 |
| Cc1ccc(C(=O)NNC(=O)C(C)Oc2ccc3ccccc3c2)o1 (centres undefined) | 0.32 |
| CCN(CC(=O)Nc1cc(Cl)ccc1C)C(=O)CN1C(=O)NC2(CCCC2)C1=O | -1.31 |
| Cc1ccc(S(=O)(=O)NCCC(=O)NC2CCN(Cc3ccccc3)CC2)cc1 | -1.38 |
| Cc1ccccc1NC(=O)NCC1CCN(Cc2cccc(Cl)c2)CC1 | -0.23 |
| CCN(CC)C(=O)CN(c1cccc([N+](=O)[O-])c1)S(=O)(=O)c1ccccc1 | 1.08 |

| Compound | B-score |
| --- | --- |
| COc1ccc(F)c(-c2nc(CN3CCC(c4ccccc4)CC3)c(C)o2)c1 | -6.63 (active) |
| CCOC(=O)c1c(C)oc2cc(Sc3ccccc3)c(O)c(O)c12 | 1.87 |
| COc1cccc(CN(C)CC(=O)Nc2ccccc2C(=O)Nc2ccccc2)c1 | 0.2 |
| Cc1ccc2nc(SCC(=O)Nc3cccc4ccccc34)nc(=O)n2c1 | -0.81 |
| CC(C)(C)N(CC#CCC(O)(c1ccccc1)C1CCCC1)CCO (centres undefined) | -0.14 |
| Cc1cc(=O)oc2cc(NC(=O)C(C)Oc3ccccc3)ccc12 (centres undefined) | 0.76 |
| c1ccc(-c2ccc(OCCN3CCOCC3)cc2)cc1 | -0.1 |
| CCCCn1c(N)c(N(Cc2ccccc2OC)C(=O)COc2cc(C)ccc2Cl)c(=O)[nH]c1=O | 0.8 |
| COc1ccc(CNC(=O)C(=O)N2CCC3(CC2)OCCN3S(=O)(=O)c2ccc(C)cc2)cc1 | 0.4 |
| COc1cccc(CN(C)CC(=O)NCc2ccccc2Cl)c1OC | -3.73 |
| CC(Oc1ccc(F)cc1)C(=O)Nc1ccccc1C(=O)NC1CC1 (centres undefined) | -5.66 (active) |
| Cn1c(CCCOc2ccc(Cl)cc2Cl)n[nH]c1=S | 1.02 |
| COc1ccc(OCC(O)CNCCNc2nccc(C(F)(F)F)n2)cc1 (centres undefined) | -1.42 |
| COc1ccc(S(=O)(=O)N2CCCCC2)cc1NC(=O)c1cc([N+](=O)[O-])ccc1N1CCOCC1 | -0.55 |
| CCN(CC)C(=O)CC(c1ccc2c(c1)OCO2)c1c(OC)cc(OC)c2c(-c3ccccc3)cc(=O)oc12 (centres undefined) | 1.58 |
| Cc1ccc2nc(Nc3ccccc3O)nc(-c3ccccc3)c2c1 | -0.47 |
| CCCCN1C(N)=NC[C@@H]1Cc1ccccc1 | 1.05 |
| CC(=O)Nc1ccc(C(=O)NNC(=O)CCCCC(=O)NNC(=O)c2ccc(NC(C)=O)cc2)cc1 | 0.27 |
| O=C(CCl)NNc1nc(-c2ccccc2)c2cc(Cl)ccc2n1 | 0.44 |
| O=S(=O)(Nc1cccc(-c2ccc(N3CCOCC3)nn2)c1)c1ccc(Cl)c(Cl)c1 | 0.82 |

| Compound | B-score |
| --- | --- |
| CCC(C)N(C(=O)CSc1ncnc2c1cnn2-c1ccccc1)C1CCS(=O)(=O)C1 (centres undefined) | 0.08 |
| Cc1cc(C)nc(SCc2nnc(SCC(=O)OC3CCCCC3)o2)n1 | -6.39 (active) |
| CCOc1ccccc1OCC(=O)Nc1ccccc1C(=O)NC1CC1 | -2.1 |
| CC(C)Oc1ccc(S(=O)(=O)N2CCOCC2)cc1NC(=O)C1CSC2(C)CCC(=O)N12 (centres undefined) | -0.2 |
| CCOC(=O)CN1C(=O)C(=O)c2cc(C)ccc21 | -1.78 |
| O=C(N/N=C/c1cc(Br)c(O)c([N+](=O)[O-])c1)C(O)(c1ccccc1)c1ccccc1 | 1.06 |
| N=c1n(CCc2ccccc2)c2ccccc2n1Cc1ccccc1F | -8.75 (active) |
| CCCNC(=O)c1onc(CSc2ccc(F)cc2)c1C(=O)NC(C)C | -1.25 |
| Cc1ncc(CO)c(/C=N/NC(=O)c2cccc(S(=O)(=O)N3CCCC3)c2)c1O | -1.2 |
| N=c1c2c(-c3ccccc3)c(-c3ccccc3)n(Cc3ccccc3)c2ncn1CCCO | -6.86 (active) |
| COc1ccc(CNC(=O)Cc2ccc(-c3ccccc3)cc2)cc1OC | 0.77 |
| CCN(CC)CCOC(=O)c1ccc(NC(=O)CNC(=O)c2ccccc2)cc1 | 0.63 |
| CN(C)CCOc1ccc(Cl)cc1C(C)(C)C | -4.91 (active) |
| COc1cc2ccccc2cc1C(=O)Nc1ccncc1 | -0.09 |
| COc1ccc(CC(=O)NC(C)CCc2ccccc2)cc1 (centres undefined) | -1.96 |
| Cc1ccc(-c2nn(-c3ccccc3)cc2/C=C2\SC(=S)N(CCCCCC(=O)O)C2=O)o1 | -6 (active) |
| CCOc1ccc(S(=O)(=O)NCCC(=O)N2CCCCCCC2)cc1 | -0.07 |
| CCN(CC)CCn1c2c(c(SCC(=O)Nc3nc4ccccc4s3)nc1=O)CCCC2 | 0.03 |
| COc1ccc(C(C#N)(CC(=O)O)c2cnccn2)cc1OC (centres undefined) | -2.49 |
